Assay outcomes as filed in PubChem.
Most compounds without a hit are left out; they make up all but 17% or so of the library.
HT1080 IDH1KD tx = HT-1080 IDH1 knockdown cell toxicity (counter line); Potency, µM (top dose mostly 46.1 µM), without a hit: top-dose activity, negative = toxicity, hits mostly cytotoxic; 360,000 tested, 2% active; AID 686971; HT-1080 IDH1 knockdown viability, ATP luminescence, 48 h;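 also: 0% = DMSO wells and -100% = cell-free medium wells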
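CellTiter-Glo luminescence after 48 h compound exposure at 37 degrees C of IDH1-knockdown HT-1080 cells in 5% FBS RPMI. %Activity scaled between DMSO wells and cell-free media wells, with curves fitted and assigned curve classes.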
HT1080-NT tox = kills 2HG-producing HT-1080-NT fibrosarcoma cells. HT-1080-NT fibrosarcoma viability, CellTiter-Glo ATP luminescence, 48 h. Potency, µM (doses to about 46.1 µM), for inactives: at the highest dose activity, negative = less viability, usual class: cytotoxic. 360,000 tested, 1.6% active;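 also: NT is the 2HG producing partner of a matched IDH1 knockdown line; 0% = DMSO-treated cells and -100% = media-only wells without cells; nearly all actives have a fitted effect of over 55% in size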
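Compounds were tested in concentration-response format on HT-1080-NT cells for 48 hours at 37 degrees C. Cell viability came from CellTiter-Glo luminescence; curves were classified by r2, response magnitude and activity.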
HepG2 tox = counter-screen for TGF-b inhibitors: cytotoxicity in HepG2 cells. HepG2 CAGA-GFP viability, ATP luminescence, 18 h. Potency, µM (titrated, usually from 46.1 µM), for the others: at the top dose activity change, negative = cytotoxicity, actives largely listed as cytotoxic. 410,000 tested, 0.76% active
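HepG2 CAGA-GFP cells (1000/well, DMEM with 1% FBS) received compound, then TGF-beta at 500 pg/mL final, and were incubated 18 hours at 37 degrees C. Viability was read by CellTiter-Glo luminescence. Media-only wells were set as complete cell-killing and DMSO as no toxicity.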
DT40 TDP1 no CPT = qHTS for Inhibitors of human tyrosyl-DNA phosphodiesterase 1 (TDP1): qHTS in cells in absence of CPT | DT40 Tdp1-/- hTDP1 cells, no CPT, ATP luminescence, 48 h | Potency, µM (titrated, usually from 46.2 µM), for inactives: top-dose activity change, negative = growth inhibition, most hits filed as inhibitors | 420,000 tested, 15% active | AID 686978, 2013; also: % is scaled to controls: 0 for no effect and ±100 for the full control effect; nearly all actives have a fitted effect of over 55% in size
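No-CPT arm: Tdp1-/-;hTDP1 DT40 cells (400/well) plus compounds, incubated ≥48 hr at 37 °C. Readout CellTiter-Glo luminescence.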
TDP1 cell CPT = growth inhibition of DT40 Tdp1-/-;hTDP1 cells with camptothecin (screen for TDP1 inhibitors) | chicken DT40 Tdp1-/-;hTDP1 cells + 20 nM CPT, ATP luminescence, 48 h | Potency, µM (top dose mostly 46.2 µM), without a hit: at the top dose activity change, negative = growth inhibition, usual class: inhibitors | 420,000 tested, 12% active; also: % is scaled to controls: 0 for no effect and ±100 for the full control effect; nearly all actives have a fitted effect of over 55% in size
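Chicken DT40 Tdp1-/- cells complemented with human TDP1, 400 cells/well, exposed to compounds plus 20 nM camptothecin for at least 48 h at 37 C; viability read as ATP content by CellTiter-Glo luminescence.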
TGFb SMAD3 inh = inhibitors of TGF-b signaling; 410,000 tested, 1.2% active; Potency, µM (highest dose often 46.1 µM), without a hit: top-dose activity, negative = inhibition, actives largely listed as inhibitors; AID 588855; HepG2 CAGA-GFP TGF-b/SMAD3 reporter, GFP fluorescence, 18 h; TGF-beta stimulated, 500 pg/mL final; also: % is scaled to controls: 0 for no effect and ±100 for the full control effect; nearly all actives have a fitted effect of over 65% in size
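GFP signal (ex488/em500-530) from TGF-beta-stimulated HEPG2 CAGA-GFP cells, 500 pg/mL final, 18 h at 37 degrees C in DMEM plus 1% FBS, normalized to unstimulated and DMSO-stimulated controls.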
The depositor's hits bear a star; ? = inconclusive; . = no result shown. Calls follow the shape of the dose curve; as a rule, active = well fitted curve in the direction sought with a large enough effect; inconclusive = small, poorly fitted or top-dose-only effect, or another doubt; inactive = no such curve, though single readings can be large; an effect the other way counts as inactive or inconclusive. Potency is read from the fitted curve at half-maximal effect.

SMILES	HT1080 IDH1KD tx	HT1080-NT tox	HepG2 tox	DT40 TDP1 no CPT	TDP1 cell CPT	TGFb SMAD3 inh
COCCCn1c(=O)c2sccc2n(Cc2ccccc2)c1=O	-8%	-2%	-10%	-19%	-19%	-5%
COc1ccc(C(=O)NCC(=O)N2CCN(c3ccccc3)CC2)cc1	19%	19%	8%	-8%	-13%	1%
CN(C(=O)CO)c1c(I)c(C(=O)NCC(O)CO)c(I)c(C(=O)NCC(O)CO)c1I (centres undefined)	.	.	.	-4%	1%	.
Cc1nc2ccc(Cc3ccc4nc(C)[nH]c4c3)cc2[nH]1	-8%	-14%	6%	?	26µM*	0%
Cc1cc(C(=O)N2CC(C)CC(C)C2)n(-c2ccccc2)n1 (centres undefined)	-3%	16%	2%	8.2µM*	10µM*	?
CCOc1ccc(Cl)cc1-c1cc(C(=O)NCC2CCCCC2)[nH]n1	-18%	0%	1%	6.5µM*	4.1µM*	7%
O=C(Nc1cccc(Cl)c1N1CCCCC1)c1ccc2c(c1)OCCO2	?	?	0%	21µM*	?	5%
Cc1csc2nc(-c3cccc(NC(=O)c4ccccc4Cl)c3)cn12	.	.	-26%	18µM*	18µM*	-8%
CC(C)C(=O)N1CCN(c2ccc(NC(=O)c3ccc4c(c3)OCCO4)cc2Cl)CC1	?	?	-34%	23µM*	?	-18%
CCOC(=O)CN(Cc1ccccc1)C(=O)OC(C)(C)C	.	.	4%	.	.	0%
O=C(C[n+]1ccc2ccccc2c1)c1ccccc1	-22%	15%	-1%	-6%	4%	2%
Cc1ccccc1Nc1c(-c2ccc(N3CCOCC3)cc2)nc2ccc(Cl)cn12	.	.	-9%	16µM*	18µM*	7%
CCn1cc(C(=O)NCCc2ccc(Cl)cc2)c(=O)c2cc(S(=O)(=O)N(C)C)ccc21	-5%	3%	-10%	6%	3%	-6%
Cc1cccc(NC(=O)C2CCCN(S(=O)(=O)c3cnc[nH]3)C2)c1C (centres undefined)	.	.	9%	1%	-24%	1%
COc1ccc(/C=N/NC(=S)Nc2ccccc2)cc1COc1ccc(F)cc1F	-17%	-2%	-1%	-27%	9%	3%
Cc1cc([N+](=O)[O-])ccc1NC(=O)C(C)NC1CCCCC1 (centres undefined)	1%	0%	-11%	-22%	-4%	-2%
COC(=O)C1=CN(c2ccc(C)cc2)C(N)=C(C#N)C1c1ccccc1F (centres undefined)	?	-23%	.	?	?	.
c1ccc2c(c1)nc(Nc1ccc3c(c1)OCO3)c1nnnn12	?	-30%	-17%	16µM*	?	-2%
Cc1ccc(C)c(NC(=O)c2cc(S(=O)(=O)N3CCOCC3)cn2C)c1	-1%	0%	-5%	-24%	15µM*	-5%
COc1ccc(C(NC(=O)C2CCN(Cc3cc(OC)cc(OC)c3)CC2)c2ccccn2)cc1 (centres undefined)	19%	5%	-17%	-29%	2%	-6%
CCNC(=O)C1(C)CCCN1C(=O)c1cnc2ccccc2n1 (centres undefined)	1%	25%	4%	8%	-16%	4%
Cc1ccc2c(c1)N(C(=O)N1CCC(C(=O)NCc3cccs3)CC1)CC(C)O2 (centres undefined)	.	.	-19%	18µM*	?	?
CCCOc1ccc(C(F)(F)F)cc1NS(=O)(=O)c1ccc(Cl)nc1	?	?	-15%	?	15µM*	?
CN(C(=O)Cn1c(=O)oc2ccccc21)C1CCCCC1	0%	1%	10%	1%	-2%	6%
COc1ccccc1NC(=O)CN1CCN(CC(=O)Nc2cc(NC(C)=O)ccc2OC)CC1	5%	4%	6%	?	?	-2%
SMILES	HT1080 IDH1KD tx	HT1080-NT tox	HepG2 tox	DT40 TDP1 no CPT	TDP1 cell CPT	TGFb SMAD3 inh
COC(=O)c1scc(-c2ccc(C)cc2)c1S(=O)(=O)N1CCN(c2ccccc2F)CC1	.	.	-17%	18µM*	13µM*	-2%
CCOC(=O)C1=C(C)NC(C)=C(C(=O)OCC)C1c1ccc([N+](=O)[O-])s1	?	?	-49%	10µM*	15µM*	?
CCOC(=O)N1CCN(S(=O)(=O)c2cc(Br)cc3c2N(C(C)=O)C(C)C3)CC1 (centres undefined)	2%	10%	-12%	-18%	-18%	2%
C[C@@H]1COC(=O)[C@@H](CC(=O)OC(C)(C)C)C/C=C\C[C@@H](CC(=O)N[C@@H](CO)Cc2ccccc2)C(=O)N1	8%	0%	2%	?	?	-3%
CCC(C(=O)O)n1ccc2cc(S(=O)(=O)N3CCCCC3)ccc21 (centres undefined)	.	.	-2%	-9%	-3%	-9%
C[C@H](NS(=O)(=O)c1ccc(Cl)cc1)C(=O)OCC(=O)NCCc1ccc(S(N)(=O)=O)cc1	7%	12%	-2%	25%	-5%	-2%
O=C1CC2(CCN1)CCN(Cc1ccccc1)CC2	21%	15%	-32%	-13%	-2%	-12%
C[C@@H](C(=O)Nc1ccc2ccccc2c1)[C@@H]1C[C@@]1(C)[C@@H](NC(=O)c1cnccn1)c1ccccc1	-30%	-22%	-21%	?	26µM*	-12%
CC(=O)OC1CCC2C3CCc4cc(O)ccc4C3CCC12C (centres undefined)	?	?	-3%	?	?	2%
CC(=O)/C(C#N)=C1\NC(=O)C(Cc2ccccc2C)S1 (centres undefined)	?	-24%	-21%	2.3µM*	?	-23%
O=C(CN1CCOCC1)NN=Cc1ccc([N+](=O)[O-])o1	?	-21%	-46%	?	21µM*	?
